A selection: hits, their analogues and other compounds. The true share with any hit is near 1.2%.
Avidin bead fluor: compound fluoresces at 488/530 nm on avidin beads; compound fluorescence 488/530 nm, flow cytometry; stronger effect = higher value; AID 1775; fluorescence (KMESF) at 10 µM; 220,000 tested, 0.38% active; in the data active means fluorescence above about 47
RGS8-Gao: human RGS8-Galphao interaction regulation; P09471; 220,000 tested, 0.34% active; multiplexed bead flow cytometry, RGS8-Galphao binding; actives lie on both sides; AID 1423; response (percent of control binding), % at 10 µM; in the data active means response below about 60% or above about 140%; inactive means in between;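 further: Galphao activated as the GDP aluminium fluoride complex binding bead-coupled RGS8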
Target sequence (P09471 whole entry, looked up): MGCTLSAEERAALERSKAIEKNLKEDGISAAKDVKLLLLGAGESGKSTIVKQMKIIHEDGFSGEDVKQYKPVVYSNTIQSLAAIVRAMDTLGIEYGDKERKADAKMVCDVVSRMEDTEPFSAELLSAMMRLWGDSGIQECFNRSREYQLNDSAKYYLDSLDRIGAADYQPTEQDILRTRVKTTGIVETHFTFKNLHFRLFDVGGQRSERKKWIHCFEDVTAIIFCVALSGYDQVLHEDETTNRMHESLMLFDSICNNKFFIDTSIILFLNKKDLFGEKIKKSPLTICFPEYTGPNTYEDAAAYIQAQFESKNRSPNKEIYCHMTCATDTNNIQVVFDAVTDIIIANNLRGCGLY
RGS7-Gao: regulators of human RGS7-Galphao interaction; 220,000 tested, 0.35% active; P09471; Multiplexed bead flow cytometry, RGS7-Galphao binding; actives lie on both sides; binding response (% of control), % at 10 µM; in the data active means binding response below about 49% or above about 150%; inconclusive means no clear call, values can overlap the other calls; inactive means in between;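 further: fluorescent Galphao held in activated GDP-AlF4 state binding bead-coupled RGS7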
GSH bead fluor: GSH bead compound fluorescence profile; GSH beads flow cytometry, compound fluorescence 488/530 nm; stronger effect = higher value; fluorescence (KMESF) at 10 µM; 190,000 tested, 0.25% active; in the data active means fluorescence above about 89;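 further: glutathione beads carrying GST-tagged Bcl family fusion proteins plus one bare bead set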
RGS4-Gao reg: modulates binding of RGS4 to human Galphao | Multiplexed bead flow cytometry; actives lie on both sides | binding response (% of control), % at 10 µM | 220,000 tested, 0.33% active | AID 1415; in the data active means binding response below about 49% or above about 150%; inactive means in between;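 further: fluorescent Galphao activated with aluminum fluoride binding bead-coupled RGS4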
RGS16-Gao: modulates binding between human RGS16 and Galphao. O15492+P09471. bead-based flow cytometry RGS16-Galphao binding, fluorescence; actives lie on both sides. binding response (% of control), % at 10 µM. 220,000 tested, 0.38% active. AID 1441;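 further: Galphao activated by GDP with aluminum fluoride before binding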
RGS-Gao: RGS4-Galphao interaction regulator (human); shares compounds with RGS16-Gao; multiplexed bead flow cytometry, RGS–Galpha-o binding; RGS4–Galpha-o binding response, % at 10 µM; 1,600 tested, 99% active; AID 1504;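 further: fluorescently labeled Galpha-o bound to GDP with aluminium fluoride binding biotinylated RGS beads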
Avidin counter: interferes with biotinylated probe binding to avidin beads. 1,700 tested, under 10 active. inhibition, % at 10 µM. shares compounds with RGS16-Gao. streptavidin beads, fluorescein-biotin binding, flow cytometry. AID 1783;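 active means inhibition above 50%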;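 further: median green fluorescence of gated singlet beads compared with DMSO control wells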
RGS8-Gao confirm: RGS8-Galphao interaction regulation, single point confirmation; AID 1836; binding response (% of control), % at 10 µM; bead-based flow cytometry RGS8-Galphao binding, fluorescence; actives lie on both sides; 1,700 tested, 3% active; shares compounds with RGS16-Gao; in the data active means binding response below about 72% or above about 130%; inactive means in between;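 further: Galphao activated as GDP AlF4 complex before binding bead RGS8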
RGS7-Gao confirm: RGS7-Galphao interaction regulation, single point confirmation; shares compounds with RGS16-Gao; bead-based flow cytometry RGS7-Galphao binding; actives lie on both sides; response (percent of control binding), % at 10 µM; 1,700 tested, 7.8% active; AID 1837; in the data active means response below about 75% or above about 130%; inactive means in between;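 further: fluorescent Galphao activated with GDP and aluminum fluoride binding bead-coupled RGS7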
RGS16-Gao single: RGS16-Galphao interaction regulation, single point confirmation | shares compounds with RGS16-Gao | bead-based flow cytometry, RGS16-Galphao binding; actives lie on both sides | response (% of control binding), % at 10 µM | 1,700 tested, 4% active | AID 1838; in the data active means response below about 74% or above about 130%; inactive means in between;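 further: Galphao activated as the GDP aluminium fluoride complex binding bead-coupled RGS16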
RGS4-Gao single: RGS4-Galphao interaction regulation, single point confirmation; binding response (% of control), % at 10 µM; RGS4-Galphao binding, multiplexed bead flow cytometry; actives lie on both sides; shares compounds with RGS16-Gao; 1,700 tested, 4% active; in the data active means binding response below about 74% or above about 130%; inactive means in between
RGS19-Gao conf: RGS19-Galphao interaction regulation, single point confirmation; shares compounds with RGS16-Gao; bead-based flow cytometry RGS19-Galphao binding; actives lie on both sides; response (percent of control binding), % at 10 µM; 1,700 tested, 5% active; AID 1841; in the data active means response below about 50% or above about 160%; inactive means in between
Target sequence (P09471 whole entry, looked up): as above
Target sequence (P49795 whole entry, looked up): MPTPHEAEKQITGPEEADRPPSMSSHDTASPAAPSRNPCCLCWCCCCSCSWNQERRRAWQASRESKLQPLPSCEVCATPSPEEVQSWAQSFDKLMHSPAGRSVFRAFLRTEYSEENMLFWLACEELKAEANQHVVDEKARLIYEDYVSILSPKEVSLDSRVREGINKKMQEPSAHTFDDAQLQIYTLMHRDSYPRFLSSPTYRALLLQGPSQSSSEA
Large screens that a line does not name were inactive (follow-up assays come after a bar, where shown); [ ] = remark or other dose. Unless noted, how the calls were made is not given here.

CN(C)C(=O)Oc1c(Cl)cc(Cl)c2ccccc12	none
N=C1C(c2ccccc2)=C(O)CN1Cc1ccco1	none
C/C(=N\NP(=S)(c1ccccc1)c1ccccc1)c1ccc(O)cc1O	RGS7-Gao inconclusive (no result: GSH bead fluor)
COc1ccc(C=C2C(=O)N(C)C(=O)N(C)C2=O)cc1COc1ccc(NC(C)=O)cc1	RGS7-Gao inconclusive (no result: GSH bead fluor) | Avidin counter inactive | RGS8-Gao confirm inactive | RGS7-Gao confirm inactive | RGS16-Gao single inactive | RGS4-Gao single inactive | RGS19-Gao conf inactive
CC1CN(c2cc([N+](=O)[O-])ccc2Cl)CC(C)N1 (centres undefined)	none
CCc1ccc(NC(=O)CN2CC(c3ccccc3)CC2=O)cc1 (centres undefined)	RGS7-Gao inconclusive (no result: GSH bead fluor)
CCn1c(O)c(/C=N/N2CCOCC2)c(=O)n(CC)c1=S	RGS16-Gao 14 | RGS-Gao 93
CN1CCN(c2cc([N+](=O)[O-])ccc2Cl)CC1	none
N/C(=N\N=C\c1ccc(O)cc1O)N[N+](=O)[O-]	RGS16-Gao -23 | RGS-Gao 84 | Avidin counter inactive | RGS8-Gao confirm inactive | RGS7-Gao confirm inactive | RGS16-Gao single inactive | RGS4-Gao single inactive | RGS19-Gao conf inactive
COc1ccc(C(=O)C2(C)N(O)C(C)C(c3cccs3)=[N+]2[O-])cc1 (centres undefined)	none
CC(C)N(Cc1ccco1)/N=C/c1c(O)n(Cc2ccccc2)c(=O)[nH]c1=O	RGS7-Gao inconclusive (no result: GSH bead fluor)
COc1cc(CC2(CCc3ccncc3)C(=O)N(C)C(=O)N(C)C2=O)cc(OC)c1OC	RGS8-Gao 58 | RGS-Gao 101 | Avidin counter inactive | RGS8-Gao confirm inactive | RGS7-Gao confirm inactive | RGS16-Gao single inactive | RGS4-Gao single inactive | RGS19-Gao conf inactive
CC1C(c2cccs2)=[N+]([O-])C(C)(C(=O)c2cccs2)N1O (centres undefined)	RGS8-Gao 147[activator], RGS7-Gao 159[activator], RGS4-Gao reg 157[activator] | Avidin counter inactive | RGS8-Gao confirm inactive | RGS7-Gao confirm inactive | RGS16-Gao single inactive | RGS4-Gao single inactive | RGS19-Gao conf inactive
CN(C)C(=O)Oc1ccc(Cl)c2cccnc12	RGS8-Gao 57 | RGS-Gao 75 | Avidin counter inactive | RGS8-Gao confirm inactive | RGS7-Gao confirm inactive | RGS16-Gao single inactive | RGS4-Gao single inactive | RGS19-Gao conf inactive
COc1ccc(C=C2C(=O)N(C)C(=O)N(C)C2=O)cc1CSc1ccccn1	none
CN1CCN(c2ccc([N+](=O)[O-])cc2Cl)CC1	RGS8-Gao 55, RGS7-Gao 49 | RGS-Gao 78 | Avidin counter inactive | RGS8-Gao confirm inactive | RGS7-Gao confirm inactive | RGS16-Gao single inactive | RGS4-Gao single inactive | RGS19-Gao conf inactive
Cc1nnc2ccc(N3CCN(C)CC3)nn12	RGS8-Gao 144[activator] | RGS-Gao 121 | Avidin counter inactive | RGS8-Gao confirm inactive | RGS7-Gao confirm inactive | RGS16-Gao single inactive | RGS4-Gao single inactive | RGS19-Gao conf inactive
Cc1cc(NC(=O)CCC(=O)N2CCC3(CC2)OCCO3)no1	none
O=C1/C(=C\c2cc3c(cc2Br)OCO3)N2CCC1CC2	none
O=C(Cc1ccccc1)N1CCN(C/C=C/c2ccccc2)CC1	RGS8-Gao 29, RGS7-Gao 7.9, RGS4-Gao reg -8.3, RGS16-Gao -0.6 | Avidin counter inactive | RGS8-Gao confirm inactive | RGS7-Gao confirm inactive | RGS16-Gao single inactive | RGS4-Gao single inactive | RGS19-Gao conf inactive
O=c1[nH]c(=S)[nH]c(O)c1N=Nc1ccc(S(=O)(=O)N2CCc3ccccc32)cc1	none
CCOP(=S)(OCC)SCC(=O)NC(C)(CC)C(=O)O (centres undefined)	RGS16-Gao -105 | RGS-Gao 74 | Avidin counter inactive | RGS8-Gao confirm inactive | RGS7-Gao confirm inactive | RGS16-Gao single inactive | RGS4-Gao single inactive | RGS19-Gao conf inactive
COc1ccccc1/C=N/N=C(/N)N[N+](=O)[O-]	none
CC1CN(c2ccc([N+](=O)[O-])cc2Cl)CCN1 (centres undefined)	RGS8-Gao 9.2, RGS7-Gao 7.2, RGS4-Gao reg 11, RGS16-Gao 1.8 (no result: Avidin bead fluor) | Avidin counter inactive | RGS8-Gao confirm inactive | RGS7-Gao confirm inactive | RGS16-Gao single inactive | RGS4-Gao single inactive | RGS19-Gao conf inactive
CCC1(CC)C(=O)N(C)C(=O)NC1=NC	Avidin bead fluor 95, RGS7-Gao inconclusive, RGS4-Gao reg 196[activator], RGS16-Gao 204[activator] (no result: GSH bead fluor) | Avidin counter inactive | RGS8-Gao confirm inactive | RGS7-Gao confirm inactive | RGS16-Gao single inactive | RGS4-Gao single inactive | RGS19-Gao conf inactive

Source: PubChem
